According to article PMC4336329 (PLoS ONE, 2015):
Out of some 310,000 compounds screened, about 14,000 (4.5%) showed an effect of 50% or more. The effect is printed as a negative number. Shown is part of a subset that was picked to be rich in strong results.

What follows are compounds tested against human ether-à-go-go-related gene (hERG) potassium channel (human, UniProt Q12809) (assay: primary screen, population patch clamp on CHO cells stably expressing hERG; higher = less effect of the substance).
human ether-à-go-go-related gene (hERG) potassium channel, sequence (Q12809 whole entry, looked up): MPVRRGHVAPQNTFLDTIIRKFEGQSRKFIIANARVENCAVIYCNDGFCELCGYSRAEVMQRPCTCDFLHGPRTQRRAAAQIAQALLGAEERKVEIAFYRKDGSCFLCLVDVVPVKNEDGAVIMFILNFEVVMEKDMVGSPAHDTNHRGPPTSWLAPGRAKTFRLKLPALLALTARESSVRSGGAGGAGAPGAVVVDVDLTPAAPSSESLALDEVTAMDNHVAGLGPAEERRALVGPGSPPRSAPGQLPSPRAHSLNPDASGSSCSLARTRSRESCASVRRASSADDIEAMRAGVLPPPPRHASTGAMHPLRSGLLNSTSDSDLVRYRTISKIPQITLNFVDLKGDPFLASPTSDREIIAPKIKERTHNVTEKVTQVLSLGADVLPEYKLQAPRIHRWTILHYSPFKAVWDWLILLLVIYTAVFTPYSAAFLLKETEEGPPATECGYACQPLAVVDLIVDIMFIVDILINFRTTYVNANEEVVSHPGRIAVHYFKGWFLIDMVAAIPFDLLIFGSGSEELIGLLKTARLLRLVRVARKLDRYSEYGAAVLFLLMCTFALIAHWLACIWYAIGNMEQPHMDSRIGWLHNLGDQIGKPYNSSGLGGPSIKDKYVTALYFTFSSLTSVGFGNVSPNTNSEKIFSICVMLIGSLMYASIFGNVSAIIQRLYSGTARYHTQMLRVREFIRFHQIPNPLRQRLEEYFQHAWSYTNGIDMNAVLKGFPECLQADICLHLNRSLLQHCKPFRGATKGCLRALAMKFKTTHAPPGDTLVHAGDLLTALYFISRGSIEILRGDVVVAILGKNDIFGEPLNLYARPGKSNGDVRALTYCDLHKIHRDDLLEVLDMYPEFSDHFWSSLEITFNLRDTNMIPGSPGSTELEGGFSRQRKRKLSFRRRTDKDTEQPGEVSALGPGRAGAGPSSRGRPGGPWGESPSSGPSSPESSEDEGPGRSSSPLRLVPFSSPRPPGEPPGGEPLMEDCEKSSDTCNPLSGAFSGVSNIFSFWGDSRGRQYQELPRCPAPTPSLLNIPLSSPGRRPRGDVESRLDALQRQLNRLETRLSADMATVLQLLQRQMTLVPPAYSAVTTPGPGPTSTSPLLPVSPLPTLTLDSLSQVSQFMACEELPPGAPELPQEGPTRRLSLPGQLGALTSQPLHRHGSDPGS
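Further: peak tail current of the secondary pulse compared with the same well before compound.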

Compound	hERG current change (%, negative = inhibition) at 10uM [%]
CC(=O)c1cccc(OCC(=O)Nc2cccc(C(=O)Nc3c(C)n(C)n(-c4ccccc4)c3=O)c2)c1	-7.78
Cc1ccccc1NC(=O)CCN1CCN(C)CC1	19.4
CCCCc1ccc(-c2nc(-c3ccncc3)no2)cc1	16
COC(=O)C1=C(N)Oc2cc(C)n(CCc3ccccc3)c(=O)c2C1c1cccnc1 (stereo not shown)	-25.9
COc1ccc(Cc2c(O)[nH]c(=S)[nH]c2=O)cc1	13.8
O=C(CN(c1cccc(C(F)(F)F)c1)S(=O)(=O)c1ccccc1)N1CCOCC1	-30.5
CCOc1ccc(N(CC(=O)NCCSCc2ccc(Cl)cc2)S(C)(=O)=O)cc1	4.71
Cc1ccc(C(=O)NCCNC(=O)c2ccccc2)cc1	8.24
CN1CCN(c2ccc(NC(=O)c3ccc(C(F)(F)F)cc3)cn2)CC1	-73.2
COc1cc(C(=O)OCCN2CCOCC2)cc(OC)c1OC	-5.95
CCN(CC)CCN(Cc1cc2ccc(C)cc2[nH]c1=O)C(=O)NC1CCCCC1	-73.1
Cn1c(SCC(=O)N2CCN(c3ccccc3)CC2)nnc1-c1c[nH]c2ccccc12	-50.5
CCN(CC)CCn1c(=N)n(CC(O)c2ccco2)c2ccccc21.Cl (stereo not shown)	-73.2
COc1cc(CN2CCN(Cc3cccc(OC)c3OC)CC2)cc(OC)c1	-34.2
COc1ccc(C(=O)NC2CC3CCCC(C2)N3Cc2ccccc2)c(OC)c1 (stereo not shown)	-26.5
CC(OC(=O)C1CCCCC1)C(=O)Nc1cccc([N+](=O)[O-])c1 (stereo not shown)	-4.48
CCOc1ccc(C(=O)CCN2CCCCC2)cc1	-19.7
COc1cccc2[nH]c3c(N4CCN(Cc5ccc6c(c5)OCO6)CC4)ncnc3c12	-17.3
COc1cc2c(cc1NC(=O)c1cc(-c3cccnc3)nc3ccc(C)cc13)oc1ccccc12	8.86
Cc1ccc(S(=O)(=O)NCC(=O)N(CC(=O)NCc2ccco2)Cc2ccco2)cc1	-23.5
c1ccc(COc2ccccc2CNC2CCCC2)cc1	-39.7

Compound	hERG current change (%, negative = inhibition) at 10uM [%]
O=C1CN(c2nc(-c3ccccc3)c3cc(Cl)ccc3n2)c2ccccc2N1	13.1
COc1ccc(-c2cc(-c3ccc(OC)cc3)c(C#N)c(SC)n2)cc1	5.38
COc1ccc(/C=N\NC(=O)c2ccc(F)cc2)cc1COc1ccccc1C(N)=O	-44.3
Cc1ccc(CNC(=O)C2CCCN(c3nc4ccccc4o3)C2)cc1 (stereo not shown)	-1.06
Cc1ccc(Cn2cccc(NC(=O)NCc3ccccc3)c2=O)cc1	-6.27
CC1CCN(CC(=O)Nc2ccccc2-c2ccccc2)CC1	-25.1
Cl.O=C(CCN1CCN(CCO)CC1)Nc1ccc(C2CCCC2)cc1	-43
c1ccc(Nc2nc(N3CCCC3)nc(N3CCCC3)n2)cc1	13.1
Cc1ccc(CNC(=O)c2ccccc2NC(=O)CN2CC(C)OC(C)C2)cc1 (stereo not shown)	-13.2
CCN(Cc1ccncc1)Cc1cn[nH]c1-c1ccc(OC)cc1F	-3.13
CCOC(=O)c1cc(-c2ccccc2)nn1Cc1cc(C)no1	-4.06
CCn1c(COc2ccc(OC)cc2)nc2ccccc21	-19.8
CCN1CCN(c2ncnc3scc(-c4ccc(C)c(C)c4)c23)CC1	-76.4
COc1ccc2[nH]c(=O)c(CN(CCCN3CCOCC3)C(=O)NCc3ccccc3)cc2c1	8.39
CCc1ccc2c(CN3CCN(Cc4ccccc4)CC3)cc(=O)oc2c1	-79.7
O=C(CCS(=O)(=O)c1cccc2nonc12)N1CCOCC1	14.6
CCc1ccc(CN2CCCC(CNC(=O)c3cccc(OC)c3OC)C2)cc1 (stereo not shown)	-54.1
COc1ccc(Nc2nnc(Cc3ccccc3)c(=O)[nH]2)c(OC)c1	3.85
N#CCSc1nnc(-c2cccnc2)n1-c1ccccc1	-7.93
Cn1c(N)c(C(=O)COC(=O)CCc2nc3ccccc3s2)c(=O)n(C)c1=O	5.93
COc1cc(C2C(C#N)=C(N)Oc3c2c(-c2ccccc2)nn3-c2ccccc2)cc(OC)c1OC (stereo not shown)	-65

Compound	hERG current change (%, negative = inhibition) at 10uM [%]
CCN(CC)C(=O)C1CCCN(Cc2cccc(Oc3ccccc3)c2)C1 (stereo not shown)	-19.6
O=C(Cc1ccc(Cl)cc1Cl)NCC1(N2CCOCC2)CCCCC1	5.44
CCCOc1cccc(C(=O)Nc2cc(NC(=O)c3ccco3)ccc2OC)c1	-81.2
O=C(COC(=O)C1CC(=O)N(Cc2ccccc2)C1)Nc1ccc(Cl)cc1F (stereo not shown)	48
COc1ccccc1N1C(=O)CC(Sc2ccccc2N)C1=O (stereo not shown)	0.966
O=C(c1ccccc1)N1CC(COc2ccccc2)OC(c2cccnc2)O1 (stereo not shown)	-5.14
Cc1ccccc1CSCCNC(=O)CSCc1ccc([N+](=O)[O-])cc1	-51.3
Cc1occc1-c1nnc(SCC(=O)Nc2c(F)cccc2F)n1C	-7.23
O=C(O)CCC1=C2c3ccccc3CCN2C(=O)CC1	9.77
COc1ccc(C(CCNCc2ccc(OC(C)C)cc2)c2ccccc2OC)cc1 (stereo not shown)	-76
C/C(=C\C(=O)OCC(=O)NCc1ccccc1)C(=O)OCC(=O)NCc1ccccc1	18.8
COc1ccc(CN(CCN(C)C)Cc2ccccc2)c(OC)c1.O=C(O)C(=O)O	-46.1
Cc1ccc(C)c(NC(=O)NNC(=O)c2ccc3ccccc3c2O)c1	11.4
COc1ccc(N2CCC(CNC(=O)Nc3ccc(Cl)cc3)C2)cc1 (stereo not shown)	11.5
Cc1cc(OCC(=O)N2C[C@H]3C[C@@H](C2)c2cccc(=O)n2C3)c2c(C)cc(=O)oc2c1	10.3
CCCCCCN1C2=NCCN2c2ccccc21.Cl	-74
O=C(c1ccc(F)cc1)N1CCCC(c2nc(-c3ccncc3)no2)C1 (stereo not shown)	-65.6
Cc1ccc(-c2nnn(CC(=O)N(Cc3cccs3)C(C(=O)NC(C)(C)C)c3ccco3)n2)o1 (stereo not shown)	14.4
Cc1ccccc1-n1c(SCc2cc(=O)n3ccccc3n2)nc2[nH]ncc2c1=O	-35.2
Cc1cc(C)nc(NC(=O)c2c(F)c(F)c(F)c(C(=O)Nc3cc(C)cc(C)n3)c2F)c1	-8.14
COC(=O)Cc1c(O)ccn(CCc2ccccc2)c1=O	51.2

Compound	hERG current change (%, negative = inhibition) at 10uM [%]
COc1cccc(Nc2nc(N)c([N+](=O)[O-])c(N3CCOCC3)n2)c1	-14.2
CC(C)S(=O)(=O)c1cnc(N2CCOCC2)nc1N	11.4
CCn1c(-c2ccc(N(C)C)cc2)nc2ccccc21	-50.3
OC(COc1cccc2ccccc12)CN1CCCC1 (stereo not shown)	-29.4
COc1ccc(-c2noc(CSc3nc(N)cc(=O)[nH]3)n2)cc1	0.145
CCN(CC)S(=O)(=O)c1cccc(-c2nnc(SCC(=O)c3cc(C)n(C)c3C)o2)c1	-25.5
Cc1ccc(C(=O)NCCc2ccccc2)cc1	-1.2
CCc1ccc(-c2nc(CN3CCC(C(=O)NCc4ccco4)CC3)c(C)o2)cc1	-66.3
CCc1nc2ccccc2n1CC(=O)N1CCN(Cc2ccccc2)CC1	-61.5
CN(C)CCCCCCCCCCC(=O)/C=N/O.Cl	-9.03
CCOC(=O)c1ccc(N2Cc3ccccc3C2=NC(=O)c2cccc([N+](=O)[O-])c2)cc1	10.7
C[C@H](CCC(=O)O)[C@H]1CC[C@H]2[C@@H]3CC[C@@H]4C[C@H](O)CC[C@]4(C)[C@H]3C[C@H](O)[C@]12C	11.8
O=C(CCCc1ccccc1)N1CCN(c2ccc([N+](=O)[O-])cc2)CC1	-64.7
FC(F)(F)c1ccc(N2CCN(c3ncnc4c3nnn4Cc3ccccc3)CC2)nc1	-2.11
CCOc1cc(C2NC(=O)NC2=O)ccc1O (stereo not shown)	17.4
COc1cccc(CC2(CO)CCCN(Cc3ccc4c(c3)OCCO4)C2)c1 (stereo not shown)	-58.5
Cc1ccc(S(=O)(=O)N2C(=O)CCC2C(=O)Nn2cnnc2)cc1 (stereo not shown)	5.62
Cc1cccc(OCC(=O)Nc2ccccc2N2CCCCC2)c1C	-21.9
O=C1CCC/C(=N/NC(=O)c2sc3ccccc3c2Cl)C1	5.82
